Bioassay records deposited in PubChem BioAssay by National Center for Advancing Translational Sciences (NCATS).
FMDV antiviral – blocks foot and mouth disease virus | FMDV antiviral cell-based qHTS | actives 1.2% (n = 410,000) | Potency, µM (series often up to 57.9 µM), for inactives: at the top dose activity change, negative = inhibition, usual class: inhibitors; calls by dose curve; tested in HEK293T cells; note: read-out not given here; potency is the fitted concentration of half-maximal effect; nearly all actives have a fitted effect of over 45% in size
HCMV antiviral – blocks human cytomegalovirus replication; AID 1259415; HFF cells, HCMV-luciferase reporter, 72 h; active compounds read low; activity change, negative = inhibition, % at 57.5 µM; actives 4.5% (n = 410,000); in the data active = activity change below about -60%; inconclusive = no clear call, values can overlap the other calls; inactive = above about -39%
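Steps: HFFs plated, 16 h 37C; compounds added; HCMV-luciferase added to MOI 1 PFU/cell; 72 h 37C; OneGlo reagent, 5 min room temperature; luminescence read, normalized to controls.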
Lassa entry inh – Lassa virus entry inhibition. AID 540256. Lassa virus pseudotype entry inhibition, cell reporter. Potency, µM (series often up to 37.9 µM), for the others: at the highest dose activity change, negative = inhibition, most hits filed as inhibitors. actives 1.2% (n = 300,000); calls by dose curve; tested in HEK293 cells; note: potency is the fitted concentration of half-maximal effect; nearly all actives have a fitted effect of over 50% in size
MARV entry inh – Marburg virus entry inhibition. actives 1.8% (n = 300,000). Potency, µM (titrated, usually from 37.8 µM), for the others: top-dose activity change, negative = inhibition, usual class: inhibitors. Marburg virus pseudotyped entry inhibition, cell reporter; calls by dose curve; tested in HEK293 cells; note: potency is the fitted concentration of half-maximal effect
FBPA Giardia inh – Giardia lamblia aldolase inhibition. A8B2U2. Potency, µM (top dose mostly 59.6 µM), inactives show top-dose activity, negative = inhibition, actives largely listed as inhibitors. purified Giardia FBPA. actives 0.71% (n = 290,000). AID 2451; note: potency is the fitted concentration of half-maximal effect; nearly all actives have a fitted effect of over 55% in size
Target sequence (A8B2U2 whole entry, looked up): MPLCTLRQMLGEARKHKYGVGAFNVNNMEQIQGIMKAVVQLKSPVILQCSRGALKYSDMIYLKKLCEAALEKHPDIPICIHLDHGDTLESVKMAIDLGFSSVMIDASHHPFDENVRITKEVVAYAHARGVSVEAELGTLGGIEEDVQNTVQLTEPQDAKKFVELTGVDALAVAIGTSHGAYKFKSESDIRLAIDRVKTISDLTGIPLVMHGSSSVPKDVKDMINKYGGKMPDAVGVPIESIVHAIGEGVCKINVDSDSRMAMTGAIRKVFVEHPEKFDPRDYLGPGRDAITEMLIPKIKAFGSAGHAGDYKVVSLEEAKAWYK
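40 nM FBPA preincubated 10 min at RT with compound (up to 57.5 uM final), then substrate plus GAPDH/TPI/NAD/arsenate coupling and diaphorase/resazurin added. Fluorescence read after 20 min at RT, 525/598 nm.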
HCV inh – inhibitors of hepatitis C virus infection | Huh7.5.1 HCVcc-Cre infection, luciferase reporter, 44 h | Potency, µM (series often up to 41.8 µM), for the others: top-dose activity change, negative = inhibition, actives largely listed as inhibitors | actives 3.4% (n = 340,000) | AID 651820; note: potency is the fitted concentration of half-maximal effect
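Reporter virus HCVcc-Cre (~0.5 moi) infects cells exposed to compound; seeding density 1,000 cells/well with 4 h settling beforehand. Luminescence, 15 sec read, taken 44 h post-infection following a 15 min RT substrate incubation.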
* marks the source's active call; other numbers are inactive results; ? = inconclusive; . = not tested or not shown; [ ] = another dose, or the depositor's remark. Shown are actives, neighbours in structure and some others; about 8.3% of the full set was active somewhere. Unless noted, calls come from the whole dose curve; as a rule, active = well fitted curve in the direction sought with a large enough effect; inconclusive = small, poorly fitted or top-dose-only effect, or another doubt; inactive = no such curve, though single readings can be large; an effect the other way counts as inactive or inconclusive. % is set by controls: 0 for no effect and ±100 for the full control effect.

SMILES | FMDV antiviral | HCMV antiviral | Lassa entry inh | MARV entry inh | FBPA Giardia inh | HCV inh
O=C(NC1CC(=O)N(c2cccc(F)c2)C1)c1ccc(S(=O)(=O)N2CCCCC2)cc1 (stereo not drawn) | -9% | ? | -2%[46.1 µM] | . | . | .
Cc1ccc(NC(=O)/C(C#N)=C/c2cc(C)n(-c3ccc(Br)cc3)c2C)cc1C | ? | -108* | 10%[46.1 µM] | . | . | .
COc1cc(OC)cc(C(=O)NCC(=O)NCCN2C(=O)S/C(=C\c3ccccc3Cl)C2=O)c1 | -5% | 0 | . | . | . | 10µM*
CCCn1nc(NC(=O)c2cccs2)c2cc3cc(C)ccc3nc21 | 5% | 25 | ? | 1%[46.1 µM] | -14% | 22µM*
O=C(Nc1ccc(S(=O)(=O)N2CCCCC2)cc1)c1ccc(CN2CCc3ccccc3C2)cc1 | ? | -74* | ? | ? | -10% | 35µM*
C=CCn1c(N)c(C(=O)Nc2ccc(C)cc2)sc1=S | 74% | -91* | . | -3% | -6% | -9%
O=C(O)c1sccc1SCc1ccc(Cl)c(Cl)c1 | 18% | -25 | 2% | 28% | 20% | 6%
COc1ccc(CN2[C@@H](CC(C)=O)c3ccc(/C=C/C(C)=O)cc3S2(=O)=O)cc1 | 32µM* | 34 | . | . | . | ?
Cc1ccc(-n2c(SCC(=O)NCC3CCCO3)nc3ccccc3c2=O)cc1 (stereo not drawn) | -8% | -11 | . | . | . | 3%
C=CCC(O)(CCN1CCCCC1)c1ccccc1 (stereo not drawn) | -29% | 6 | 11% | ? | -3% | -6%
O=C(Nc1ccc2oc(-c3ccccc3F)nc2c1)c1ccc2c(c1)OCCO2 | 35µM* | ? | 0% | ? | -9% | ?
COc1cc(NC(=O)c2ccccc2Cl)ccc1NC(=O)c1cccs1 | 81% | -38 | 8% | ? | -5% | -24%
COc1ccc(OC[C@@H]2CC3[C@@H](CC[C@@H](C)[C@H]3c3ccc(Br)cc3)C(=O)O2)cc1 (stereo partly drawn) | . | . | ? | -5%[14.2 µM] | . | .
O=C(COC(=O)c1ccc(O)cc1)Nc1cccc(S(=O)(=O)NC2=NCCCCC2)c1 | 59% | -36 | 8% | 2%[46.1 µM] | 5% | -3%
CC(=O)Nc1ccc(C2Sc3ccccc3NC3=C2C(=O)c2ccccc23)cc1 (stereo not drawn) | 126% | -29 | 8%[46.1 µM] | ? | . | .
C=CCNc1nc2c(c(=O)n(C)c(=O)n2C)n1CCCCCC | 14µM* | -96* | -42% | ? | -8% | ?
O=C(Cn1ncc2c3ccccc3n(Cc3cccc(Cl)c3)c2c1=O)NC1CCCCCC1 | -2% | 12 | 6%[46.1 µM] | -9%[46.1 µM] | . | .
